# Rows were chosen to be rich in hits. Some 9.9% of all compounds tested hit in one or more screens of this group.
# KB-V1 MDR tox: qHTS assay for MDR1-selective chemotherapeutics: Primary screen using the drug-selected MDR subline cells KB-V1; KB-V1 MDR cells viability, CellTiter-Glo, 72 h; Potency, µM (highest dose often 46.1 µM), usual class: cytotoxic; 3.4% of 400,000 active; further: potency means the concentration at half of the fitted maximal effect; on the % scale 0 is the no-effect control and ±100 the full control effect; nearly all actives have a fitted effect of over 60% in size
#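 KB-V1 cells (P-gp-expressing MDR subline of KB-3-1) in phenol-red-free DMEM with 10% FBS were exposed to library compounds over a concentration series for 72 h at 37 degrees C. Viability read by CellTiter-Glo luminescence; concentration-effect curves fitted after normalization.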
# IL1B secr inh: qHTS for Inhibitors of Inflammasome Signaling: IL-1-beta AlphaLISA Primary Screen; THP-1 LPS/ATP IL-1B secretion, AlphaLISA, 16 h; active compounds read low; 4.7% of 360,000 active; AID 743279, 2014; activity change, % at 57.5 µM; in the data active means activity change below about -50%; inconclusive means mostly about -30% to -49%; further: on the % scale 0 is the no-effect control and ±100 the full control effect
#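 THP-1 cells pretreated 1 hr with compounds (up to 57.5 uM final), then stimulated with LPS (250 ng/mL final) plus ATP (1.25 mM final); secreted IL-1B measured by AlphaLISA after 16 hr, decreased signal indicating inhibition.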
# SW480 rerep: A quantitative high throughput screen for small molecules that induce DNA re-replication in SW480 colon adenocarcinoma cells; Potency, µM (doses to about 46.1 µM), for the others: at the highest dose re-replication activation, hits mostly activators; 1.8% of 340,000 active; SW480 DNA re-replication, Hoechst DNA content imaging, 48 h; further: potency means the concentration at half of the fitted maximal effect; % of control where 0% means no effect; nearly all actives have a fitted effect of over 55% in size
#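 Hoechst fluorescence of nuclei (405 nm excitation, 500-530 nm emission) measured by plate-scanning imager after 48 hr compound exposure at 37 C; re-replication scored as increased number of nuclei with elevated intensity.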
# KB-3-1 tox: qHTS assay for MDR1-selective chemotherapeutics: Primary screen using the parental adenocarcinoma cell KB-3-1. KB-3-1 viability, CellTiter-Glo ATP luminescence, 72 h. Potency, µM (series often up to 46.1 µM), actives largely listed as cytotoxic. 1.4% of 400,000 active. AID 1347075, 2019; further: potency means the concentration at half of the fitted maximal effect; on the % scale 0 is the no-effect control and ±100 the full control effect; nearly all actives have a fitted effect of over 60% in size
#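 72 h, 37 °C compound treatment of KB-3-1 parental cells; CellTiter-Glo added, 10 min, luminescence read. Data corrected against DMSO-only plates and normalized before curve fitting.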
# MCF10A rerep: A quantitative high throughput screen for small molecules that induce DNA re-replication in MCF 10a normal breast cells | MCF 10A DNA re-replication, Hoechst nuclear intensity, 48 h | Potency, µM (top dose mostly 46.1 µM), without a hit: at the highest dose activity, positive = re-replication, actives largely listed as activators | 2.9% of 350,000 active | AID 624296, 2012; further: potency means the concentration at half of the fitted maximal effect; % of control where 0% means no effect; nearly all actives have a fitted effect of over 50% in size
# * marks the source's active call; other numbers are inactive results; i = inactive; ? = inconclusive; . = not tested or not shown. Unless noted, the call rests on the fitted dose curve; in most records, active means well fitted curve in the direction sought with a large enough effect; inconclusive means small, poorly fitted or top-dose-only effect, or another doubt; inactive means no such curve, though single readings can be large; an effect the other way counts as inactive or inconclusive.
SMILES,KB-V1 MDR tox,IL1B secr inh,SW480 rerep,KB-3-1 tox,MCF10A rerep
COc1ccc(-c2coc3c(C(=O)NCc4ccco4)cccc23)c(C)c1,?,-26,.,i,.
CN(Cc1ccccc1)S(=O)(=O)c1ccc(NC(=O)c2cc(=O)c3ccccc3o2)cc1,i,.,.,i,.
O=C(COC(=O)CNS(=O)(=O)c1cccc(Br)c1)NC(=O)Nc1ccc2c(c1)OCCO2,i,19,-2%,i,2%
Cc1c(C(=O)Nc2c(F)cccc2F)sc2ncnc(N3CCN(c4ccccc4)CC3)c12,i,-57*,-2%,i,?
Cc1cc(C)cc(NC(=O)c2cccc(NC(=O)c3ccco3)c2)c1,i,3,20%,i,3%
Cc1ccc(C(=O)/C=C/c2ccc3c(c2)OCO3)o1,i,-50*,27%,i,?
COc1ccc(CNC(=O)c2ccc3nc(-c4ccc(F)cc4)c(-c4ccc(F)cc4)nc3c2)cc1,i,.,.,?,.
CCOC(=O)N1N=C(c2ccccc2)CC1(O)C(F)(F)F (stereo not drawn),i,0,3%,i,1%
COc1ccc(CNC(=O)COC(=O)CN2C(=O)C3CCCCC3C2=O)cc1 (stereo not drawn),i,7,.,i,.
CN(C)CCCNC(=O)/C(=C\c1ccc(-c2cccc([N+](=O)[O-])c2)o1)NC(=O)c1ccccc1,i,-119*,?,i,3%
COc1ccc(-c2coc3c(C(=O)Nc4cccnc4)cccc23)c(C)c1,?,0,.,?,.
Cc1ccc2c(CC(=O)NCCc3ccc(S(N)(=O)=O)cc3)coc2c1,i,-5,-7%,i,2%
CCN(CC)c1ccc(/C=C/c2ccncc2)cc1,i,.,.,0.52µM*,.
O=C1OCC/C1=C\NCCCN/C=C1\CCOC1=O,i,-1,.,i,.
COc1ccc(CC(=O)Nc2ccc(N(C)C)c3ccccc23)cc1,?,8,?,i,8%
CCN(CC)CCN(Cc1cc2cccc(C)c2[nH]c1=O)C(=S)Nc1ccccc1,i,-80*,-2%,i,1%
COc1cc(-c2nnc(Sc3ccc(C(F)(F)F)cc3[N+](=O)[O-])o2)cc(OC)c1OC,i,?,?,i,18µM*
CC(=O)Oc1ccc(N2C(=O)C3C(C2=O)C(C(=O)c2ccc(Cl)cc2)N2CCCC32)cc1 (stereo not drawn),?,-101*,4.6µM*,18µM*,18µM*
O=C(NCc1ccc(F)cc1)c1cccnc1C(=O)O,i,24,-4%,i,6%
COc1ccc(OCC(O)CNC(=O)c2ccc(OC)cc2)cc1 (stereo not drawn),i,3,-11%,i,-9%
O=C(N/N=C/c1ccc(OC(F)F)cc1OC(F)F)NC1CCCCC1,?,-81*,-26%,i,?
CC(=O)Nc1ccc(NC(=O)c2ccccc2S(=O)(=O)c2ccc([N+](=O)[O-])cc2)cc1,i,22,-6%,i,11%
Cc1cc(C)cc(NC(=O)CN2C(=O)NC(Cc3c[nH]c4ccccc34)C2=O)c1 (stereo not drawn),i,-19,-1%,i,-2%
CN(CCO)c1nc(N)c(C#N)c(CC#N)c1C#N,i,56,2%,?,11%
CCN(c1ccccc1)S(=O)(=O)c1ccc(Cl)c(NC(=O)CSc2ncn[nH]2)c1,23µM*,-4,2%,i,16%
CC[C@H]1OC(=O)[C@H](C)[C@@H](O[C@H]2C[C@@](C)(OC)[C@@H](O)[C@H](C)O2)[C@H](C)[C@@H](O[C@@H]2O[C@H](C)C[C@H](N(C)C)[C@H]2O)[C@](C)(O)C[C@@H](C)CN(C)[C@H](C)[C@@H](O)[C@]1(C)O,i,?,11%,i,?
CCOC(=O)c1c(NC(=O)CSc2n[nH]c(N)n2)sc(CC)c1C,i,-92*,-4%,i,-1%
CCOC(=O)C1=C(C)C(c2ccccc2OC)NC(=S)N1 (stereo not drawn),23µM*,-12,0%,i,3%
Cc1ccc(/C=C/C(=O)c2ccc([N+](=O)[O-])o2)cc1,?,-113*,1.5µM*,i,3.3µM*
Cc1cccc(NC(=O)c2cc(NC(=O)c3ccco3)ccc2N2CCCCC2)c1,i,-9,16%,i,12µM*
